# Compound activity (PubChem)
# A selection: hits, their analogues and other compounds. The true share with any hit is near 3%.
# Wnt bcat act: activates Wnt/beta-catenin signaling in a reporter cell assay | activator, plate reader | activation, % at 9.35 µM | 1.2% of 300,000 active; in the data active = activation above about 30%, passing the limit was not always enough; inconclusive = no clear call, values can overlap the other calls;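 note: 0% = neutral control wells and 100% = positive control wells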
# C2C12 statin: suppressors of simvastatin-induced myotoxicity in C2C12 myotubes | rescue of ATP level, % at 7.49 µM | ATP luminescence, 48 h; scaled: DMSO 0, geranylgeraniol control 100 | 0.78% of 330,000 active;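 active = mean ATP rescue above about 67%, or every replicate alone reaching that limit, limit read from the data, passing the limit was not always enough; inconclusive = no clear call, values can overlap the other calls; inactive = mean under the limit and some replicate under it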;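 note: myotubes were challenged with 10 µM simvastatin during compound exposure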
# MITF TRPM1 HTS: MITF TRPM1 promoter activation in melanoma cells; SK-MEL-5 TRPM1-promoter luciferase, 24 h; % of positive control, neutral wells = 0; activation, % at 12.5 µM; 0.75% of 300,000 active; AID 588334;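 active = mean activation of at least 80% with every replicate also reaching 80%; inconclusive = mean reaches 80% but some replicate falls short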;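 note: 0% = neutral control wells and 100% = parthenolide positive control wells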
# esBAF inh: blocks esBAF chromatin remodeling in mouse ES cells. 2% of 350,000 active. reporter increase, % at 12.5 µM. Bmi1-luciferase knock-in reporter, 24 h; 100% = twice the neutral-well signal; in the data active = activation above about 40%; inconclusive = no clear call, values can overlap the other calls;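 note: 0% = median of the plate's neutral control wells and 100% = double that signal; a rise in the Bmi1 reporter signal indicates esBAF inhibition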
# An asterisk follows results filed as active; ? = inconclusive; / = no result shown.
SMILES,Wnt bcat act,C2C12 statin,MITF TRPM1 HTS,esBAF inh
O=C(c1ccc(Cl)c([N+](=O)[O-])c1)N(Cc1ccc(Cl)cc1)C1CCS(=O)(=O)C1 (centres undefined),47.0*,/,-6.3,/
O=C(C[C@H]1C=C[C@H](NC(=O)CC2CC2)[C@H](CO)O1)NCc1ccc(-c2ccccc2)cc1,/,4.1,/,1.6
CC(=O)c1cccc(NC(=O)c2sc3nc4n(c(=O)c3c2C)CCCC4)c1,3.9,-6.4,24.1,49.0*
COc1ccc2cc3cc(C(=O)N4CC(C)CC(C)C4)oc3nc2c1 (centres undefined),/,-61.2,54.6,57.6*
O=C(NOCc1ccccc1)OCc1ccccc1,13.1,-3.9,?,62.8*
COCn1c(-c2cccc(Br)c2)nc2ccccc21,/,-4.8,22.7,37.3
Cc1ccc(C(=O)CC(=O)c2ccccc2C)c(O)c1,11.9,-7.6,-9.1,62.2*
CCOC(=O)c1ccc(Cl)c(NC(=O)c2ccc(-c3ccccc3)cc2)c1,1.9,11.8,23.8,38.1
NC(=S)N/N=C/c1ccc(-c2cccc([N+](=O)[O-])c2)o1,/,/,0.1,/
O=C1CSC(=Nc2ccccc2)N1,/,94.9*,-2.8,-4.9
O=c1c2c3c(sc2nc2n1CCCC2)CCCC3,/,3.6,-1.0,47.5*
Cc1ccc(Cl)cc1NC(=O)CCC(=O)O,2.7,/,7.8,/
Cc1cc(NC(=O)c2cc(CC(C)C)on2)no1,-0.9,-4.9,/,31.2
COc1ccc(-c2csc(N3CCSCC3)n2)cc1,?,2.5,74.8,46.6*
CCc1ccc(OCC(=O)O/N=C(\N)c2ccncc2)c(Br)c1,31.4*,5.1,103.4*,95.5*
CO[C@@H]1CN(C)C(=O)c2ccc(NC(=O)C3CC3)cc2OC[C@H](C)N(C(=O)CN(C)C)C[C@@H]1C,/,5.0,/,5.6
Cn1nc(C(=O)Nc2ccc(S(=O)(=O)N3CCCCC3)cc2)ccc1=O,-0.5,96.3*,-10.3,-6.7
N#Cc1ccc(C(=O)NCC(c2ccco2)N2CCCC2)cc1 (centres undefined),/,-0.8,-9.2,0.0
COc1ccc(OC)c(-c2cc(C(=O)NC3CCCC3)c3ccccc3n2)c1,2.1,3.4,0.6,-11.6
Cc1cc(C)nc(N/N=C/c2ccccc2OCc2ccc(Cl)cc2)n1,35.0*,/,23.9,/
O=C(Nc1nc(-c2cccs2)cs1)c1ccc(Cl)cc1,/,/,6.6,/
Cc1cc(C)c(C#N)c(SCC(=O)Nc2ccc3c(c2)OCO3)n1,42.3*,3.8,24.7,18.8
O=C(Nc1ccc2ccccc2c1)c1cccnc1,/,-16.2,66.5,33.6
CSc1nc(Sc2ccc(Cl)cc2)c2ccccc2n1,-1.4,146.4*,-8.4,1.8
COc1ccc(OCc2cc(C(=O)N3CCOCC3)no2)c(Cl)c1,33.9*,-1.0,?,36.9
SMILES,Wnt bcat act,C2C12 statin,MITF TRPM1 HTS,esBAF inh
C[C@@H]1CN([C@H](C)CO)C(=O)Cc2cc(NC(=O)CCCCCC(=O)Nc3ccccc3N)ccc2O[C@H]1CN(C)S(=O)(=O)c1cccs1,/,24.4,/,6.3
CCCCCN1CC(O)=C(c2nc3ccccc3[nH]2)C1=N,7.0,/,52.4,/
O=C(NC1CCC1)[C@@H]1[C@@H](CO)[C@@H]2Cn3c(ccc(C4=CCCC4)c3=O)[C@@H]2N1C(=O)C1CCCC1,/,-23.8,/,-1.6
COc1cccc(-c2cc3nc(NCc4cccnc4)n(C)c(=O)c3s2)c1,-0.3,-14.6,/,45.7*
C[C@H](CO)N1C[C@H](C)[C@H](CN(C)C(=O)Nc2ccccc2)Oc2ncc(-c3cc4ccccc4o3)cc2C1=O,/,91.7*,/,2.7
COc1ccc(/C=N/Nc2ccccc2C(=O)O)cc1Cn1cc([N+](=O)[O-])cn1,17.8,11.0,12.6,47.7*
CNc1ccc(-c2cccc(CO)c2)cn1,11.5,-3.1,/,41.4*
Cc1ccc(NC(=O)c2cc(C)nc3ccccc23)cc1,0.4,-6.4,/,-8.4
O=C(C[C@@H]1CC[C@@H]2[C@H](COC[C@@H](O)CN2C(=O)C2CCCC2)O1)NCc1ccncc1,/,-15.2,/,0.7
COc1ccccc1S(=O)(=O)Nc1ccc2c(c1)C(=O)N(C)C[C@H](OC)[C@@H](C)CN[C@@H](C)CO2,/,-4.1,/,6.2
C[C@H]1CN([C@@H](C)CO)C(=O)c2cc(NC(=O)C3CCCCC3)ccc2O[C@H]1CN(C)Cc1ccccc1,/,6.4,/,0.9
COc1cccc(S(=O)(=O)N2C[C@H](O)COC[C@H]3O[C@H](CC(=O)N4CCN(C)CC4)CC[C@@H]32)c1,/,-2.5,/,2.9
CC(=O)c1cccc(OCC(=O)Nc2cc(Cl)ccc2-n2cncn2)c1,-0.4,-13.4,84.1*,/
O=C(Nc1ccc2c(c1)OCCO2)c1ccc2ccccc2n1,-0.5,/,9.1,/
COc1ccccc1-c1ccc2c(c1)O[C@@H](CN(C)Cc1ccc3c(c1)OCO3)[C@@H](C)CN([C@@H](C)CO)S2(=O)=O,/,-65.2,/,-9.0
CCOC(=O)c1cnc2c(ccc3ccccc32)c1N,10.3,-21.7,/,45.4*
CCOC(=O)c1ccc(NS(=O)C23CC4CC(CC(C4)C2)C3)cc1 (centres undefined),/,-21.5,11.9,64.2*
C[C@@H]1CN([C@@H](C)CO)C(=O)c2cccc(NS(=O)(=O)c3ccc(F)cc3)c2O[C@H]1CN(C)CC1CCCCC1,/,10.6,/,1.0
Fc1ccc(C[n+]2csc3ccccc32)cc1,-2.4,73.8*,-11.6,6.1
Cc1noc(C)c1NC(=O)Nc1ccc2c(c1)CC(=O)N([C@@H](C)CO)C[C@@H](C)[C@H](CN(C)Cc1ccc(-c3ccccc3)cc1)O2,/,-38.1,/,-5.6
CC1(C)Nc2ccccc2C(=O)N1c1ccc(Br)cc1,65.6*,/,/,/
CCCCCCn1c(C(C)O)nc2ccccc21 (centres undefined),/,110.9*,-8.7,1.1
COc1ccc(C#Cc2ccc3c(c2)[C@@H]2[C@@H](CCN2C(=O)NC(C)C)[C@@H](CO)N3C)cc1,/,-5.4,/,-6.4
O=c1[nH]cnc2scc(-c3ccc(-c4ccccc4)cc3)c12,/,/,/,24.1
c1ccc(-c2noc(COc3ccc4c(c3)OCO4)n2)cc1,/,6.8,97.4*,63.0*
SMILES,Wnt bcat act,C2C12 statin,MITF TRPM1 HTS,esBAF inh
O=C(Nc1ccc2c(c1)[C@@H]1C[C@@H](CC(=O)N3CCCCC3)O[C@H](CO)[C@@H]1O2)C1CCOCC1,/,6.9,/,-7.2
CO[C@H]1CN(C)C(=O)c2cc(C#N)ccc2OC[C@@H]2O[C@@H](CC[C@H]2OC)CCN(C)C(=O)[C@H]1C,/,0.1,/,0.5
O=C(Nc1ccc(-c2ccccc2)cc1)[C@@H]1[C@@H](CO)[C@@H]2Cn3c(cccc3=O)[C@@H]2N1CC1CCOCC1,/,-18.2,/,3.1
CO[C@@H]1CN(C)C(=O)c2cc(NC(=O)Nc3ccccc3F)ccc2OC[C@H](C)N(Cc2ccccc2C(=O)O)C[C@@H]1C,/,-14.5,/,-0.7
CCOc1ncccc1C(=O)Nc1ccc2c(c1)OCO2,3.0,/,3.8,/
CCC(=O)N[C@H]1CC[C@@H](CC(=O)OC)O[C@@H]1CO,/,-0.6,/,-1.9
C[C@@H]1CN([C@H](C)CO)C(=O)c2cc(NC(=O)NC3CCCCC3)ccc2O[C@@H](C)CCCCO[C@H]1CN(C)S(=O)(=O)c1ccccc1,/,/,/,-0.2
C[C@@H]1CN([C@@H](C)CO)C(=O)c2cc(NC(=O)Nc3ccc4c(c3)OCO4)ccc2O[C@@H](C)CCCCO[C@H]1CN(C)Cc1ccc(C(=O)O)cc1,/,/,/,3.7
Cc1nnc(NC(=O)c2cccc(NC(=O)C(C)C)c2)s1,/,-51.8,6.3,5.3
Nc1nc(-c2cc(-c3ccccc3)no2)cs1,46.4*,-0.4,88.3*,18.0
Cc1cccc(C)c1NC(=O)N1CCN(c2nc3ccccc3s2)CC1,1.7,36.3,-8.5,47.8*
